In PubChem BioAssay AID602474 (National Center for Advancing Translational Sciences (NCATS), 2012):
Records with an inconclusive call do not appear. Where a call stands in place of a potency, no number is given. Active and inactive are the calls of the source. The call rests on the fitted dose curve; in most records, active means well fitted inhibition curve with a large enough effect; inconclusive means small, poorly fitted or top-dose-only effect; inactive means no such curve, though single readings can be large or run the other way.

Target: Luciferin 4-monooxygenase (Photinus pyralis) (UniProt P08659)
Assay: FLuc inhibitory activity for the follow-up compounds in a biochemical assay with a commercial detection reagent - BriteliteTM Plus (PerkinElmer)
Settings: purified FLuc, Britelite Plus luminescence; series mostly up to 38.3 µM
Excerpt: NCGC Assay Overview: Firefly (Photinus pyralis) luciferase is one of the most commonly used transcriptional reporters. It is considered one of the more dynamically responsive reporters - that is, responsive to changes in reporter transcription - as it requires no post-translational modifications and is enzymatically active directly after protein synthesis (Wood, 1998). With no endogenous expression in mammalian cells and without the requirement of external excitation, it offers very little background signal, thus generally providing excellent signal to background for most assays. Previous profiling work to determine the prevalence of compounds that affect FLuc enzymatic activity (PubChem AID 411) identified that ~3% of the MLSMR library (then at ~72K) inhibited FLuc (Auld et al., 2008). […] Of the compounds identified in this profile that inhibited FLuc, 151 compounds were selected for further analysis, in an effort to better understand their mode of inhibiting FLuc. The assay described here was to determine the activity of the compounds in a FLuc assay that used a commercial formulation of detection reagent (BriteliteTM Plus; PerkinElmer).
NCGC Assay Protocol Summary: Reagents: Britelite Plus detection reagent; 50mM Tris acetate, pH 7.5; 10nM P. pyralis luciferase (Sigma #L9506) Control compounds used were two known firefly luciferase inhibitors (3-(5-(3-chlorophenyl)-1,2,4-oxadiazol-3-yl)benzoic acid and 5-(2-fluorophenyl)-3-phenyl-1,2,4-oxadiazole), and DMSO. Assay Summary: Three microliters of buffer containing firefly luciferase (final concentrations: 50mM Tris acetate, 10nM P. pyralis luciferase) are dispensed into each well of a Greiner white, solid-bottom 1536-well format plate using a flying reagent dispenser (FRD). These assay plates were then treated with 23nL of compound or DMSO using a Kalypsys pin tool, which allows for delivery of a 12-point intraplate titration of each compound to the assay plate (quantitative HTS), with final compound concentrations ranging from approximately ~38uM to 0.2nM. Three microliters of 2X Britelite Plus detection reagent was then delivered by FRD to each well. Luciferase activity was then measured using a ViewLux CCD imager (PerkinElmer), with an average exposure time of 2-30 seconds (2X binning, medium/high gain).

Sequence of Luciferin 4-monooxygenase (Photinus pyralis) (P08659 whole entry, looked up): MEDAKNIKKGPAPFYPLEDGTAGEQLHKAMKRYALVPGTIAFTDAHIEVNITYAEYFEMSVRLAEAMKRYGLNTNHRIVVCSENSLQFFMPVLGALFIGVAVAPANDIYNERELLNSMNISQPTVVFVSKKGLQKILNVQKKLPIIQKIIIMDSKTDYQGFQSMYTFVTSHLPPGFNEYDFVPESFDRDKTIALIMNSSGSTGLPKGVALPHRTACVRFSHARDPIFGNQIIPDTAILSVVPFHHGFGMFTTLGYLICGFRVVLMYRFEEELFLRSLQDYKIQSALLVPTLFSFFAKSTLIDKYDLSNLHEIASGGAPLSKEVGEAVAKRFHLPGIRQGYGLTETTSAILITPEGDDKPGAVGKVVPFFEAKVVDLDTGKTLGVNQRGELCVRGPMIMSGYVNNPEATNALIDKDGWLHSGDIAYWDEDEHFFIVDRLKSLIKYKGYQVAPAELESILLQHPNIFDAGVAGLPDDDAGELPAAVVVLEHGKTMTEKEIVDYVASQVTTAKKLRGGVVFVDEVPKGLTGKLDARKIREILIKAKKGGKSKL

**Q.** Which Potency does the source give for `COc1ccccc1C(=O)Nc1ccc(C(=O)O)cc1` here?
**A.** inactive

**Q.** How did the Potency turn out when `COc1ccc2nc(NC(=O)c3ccco3)sc2c1` was run?
**A.** 1590 nM (active)

**Q.** `O=C(O)c1ccc(NC(=O)c2cc(S(=O)(=O)N3CCCCC3)c(Cl)cc2Cl)cc1` was tested. Which Potency did it give?
**A.** inactive

**Q.** With `COc1ccc2nc(NC(=O)c3cccc(S(=O)(=O)N4CCOCC4)c3)sc2c1` as the molecule, how does the Potency read?
**A.** inactive

**Q.** With `O=C(O)c1ccccc1NC(=O)c1ccccc1Nc1ccccc1` as the molecule, how does the Potency read?
**A.** inactive

**Q.** `O=C(O)c1ccc(NC(=O)c2ccccc2NC(=O)c2ccccc2Br)cc1` was tested. Which Potency did it give?
**A.** inactive

**Q.** Which Potency does the source give for `O=C(Nc1ccccc1C(=O)O)c1cccc(NC(=O)c2ccc(Br)o2)c1` here?
**A.** inactive

**Q.** With `O=C(Nc1ccccc1C(=O)O)c1cccc(NC(=O)c2ccccc2Br)c1` as the molecule, how does the Potency read?
**A.** inactive

**Q.** `Nc1ccc(-c2nc3ccc(N)cc3s2)cc1` was tested. Which Potency did it give?
**A.** 565 nM (active)

**Q.** For `Cc1cccc(NS(=O)(=O)c2cccc(C(=O)Nc3cccc(C(=O)O)c3)c2)c1`, which Potency is on record?
**A.** inactive

**Q.** How did the Potency turn out when `COc1ccc2nc(NC(=O)C3CCN(S(=O)(=O)c4cccs4)CC3)sc2c1` was run?
**A.** inactive

**Q.** Which Potency does the source give for `Cn1c(N/N=C/c2cc3ccccc3nc2Cl)nc2ccccc21` here?
**A.** 12600 nM (active)

**Q.** Which Potency does the source give for `CC(C)C(=O)Nc1cccc(C(=O)Nc2ccccc2C(=O)O)c1` here?
**A.** 17900 nM (active)

**Q.** `CCOc1ccc2nc(NC(=O)c3ccccn3)sc2c1` was tested. Which Potency did it give?
**A.** 895 nM (active)

**Q.** For `CCOc1ccc2nc(NC(=O)c3cc([N+](=O)[O-])ccc3N3CCOCC3)sc2c1`, which Potency is on record?
**A.** inactive

**Q.** For `O=C(Nc1cccc(-c2nc3ccccc3s2)c1)C1=COCCO1`, which Potency is on record?
**A.** inactive

**Q.** Which Potency does the source give for `COc1ccc2nc(NC(=O)c3cccs3)sc2c1` here?
**A.** inactive

**Q.** How did the Potency turn out when `O=C(Nc1ccccc1C(=O)O)c1cc(S(=O)(=O)Nc2ccccc2)ccc1Cl` was run?
**A.** inactive

**Q.** For `Cc1c(C)c2ccc(OCC(=O)Nc3ccccn3)c(C)c2oc1=O`, which Potency is on record?
**A.** 40 nM (active)

**Q.** How did the Potency turn out when `O=C(O)c1ccc(NC(=O)c2ccccc2NC(=O)c2cccc(Br)c2)cc1` was run?
**A.** inactive

**Q.** `O=C(O)c1cccc(NC(=O)c2cccc(S(=O)(=O)N3CCc4ccccc4C3)c2)c1` was tested. Which Potency did it give?
**A.** inactive

**Q.** `O=C(Nc1ccccc1C(=O)O)c1cccc(NC(=O)c2ccccc2Cl)c1` was tested. Which Potency did it give?
**A.** inactive

**Q.** With `Nc1ccc(C(=O)Nc2ccccc2C(=O)O)cc1` as the molecule, how does the Potency read?
**A.** 11300 nM (active)

**Q.** Which Potency does the source give for `COc1ccc2nc(NC(=O)c3ccc(NS(=O)(=O)c4cccs4)cc3)sc2c1` here?
**A.** inactive

**Q.** With `O=C(O)c1ccc(NC(=O)c2cccc(C(=O)Nc3ccc(C(=O)O)cc3)c2)cc1` as the molecule, how does the Potency read?
**A.** inactive

**Q.** How did the Potency turn out when `COc1ccc(-c2nc3ccccc3s2)cc1NC(=O)c1ccc(F)cc1` was run?
**A.** inactive

**Q.** Which Potency does the source give for `COc1ccc(C(=O)Nc2nc3ccc(OC)cc3s2)cc1` here?
**A.** inactive

**Q.** `CCOc1ccc2nc(NC(=O)c3ccoc3C)sc2c1` was tested. Which Potency did it give?
**A.** 2000 nM (active)

**Q.** How did the Potency turn out when `Cc1cccc(C(=O)Nc2ccc(-c3nc4ccccc4s3)cc2Cl)c1` was run?
**A.** inactive

**Q.** For `O=C(Nc1ccccc1C(=O)O)c1cc(S(=O)(=O)NCc2ccccc2)ccc1Cl`, which Potency is on record?
**A.** inactive

**Q.** How did the Potency turn out when `O=C(Nc1ccccc1C(=O)O)c1ccc(NC(=O)C2CC2)cc1` was run?
**A.** 4490 nM (active)

**Q.** With `O=C(Nc1ccccc1-c1nc2ccccc2s1)c1ccc(Br)o1` as the molecule, how does the Potency read?
**A.** inactive

**Q.** With `O=C(Nc1ccccc1C(=O)O)c1ccccc1` as the molecule, how does the Potency read?
**A.** inactive

**Q.** For `COc1ccc(NS(=O)(=O)c2cccc(C(=O)Nc3ccccc3C(=O)O)c2)cc1`, which Potency is on record?
**A.** inactive

**Q.** `CCn1c(C)nc2cc(-c3nc4n(n3)Cc3ccccc3-4)ccc21` was tested. Which Potency did it give?
**A.** 71.1 nM (active)

**Q.** With `O=C(O)c1cccc(NC(=O)c2ccccc2NC(=O)c2ccco2)c1` as the molecule, how does the Potency read?
**A.** inactive

**Q.** How did the Potency turn out when `CCOC(=O)N1CCN(CC(=O)Nc2nc3ccc(OC)cc3s2)CC1` was run?
**A.** inactive

**Q.** With `Cc1ccc(S(=O)(=O)N2CCOCC2)cc1C(=O)Nc1ccccc1C(=O)O` as the molecule, how does the Potency read?
**A.** inactive

**Q.** Which Potency does the source give for `Nc1ccc2nc(-c3ccc(O)cc3)sc2c1` here?
**A.** 1130 nM (active)

**Q.** How did the Potency turn out when `Nc1cccc(-c2nc3ccc(N)cc3s2)c1` was run?
**A.** 798 nM (active)
